Measured values from ChEMBL document CHEMBL1157539, “Thousands of chemical starting points for antimalarial lead identification” (Nature, 2010).

Legend:
Type in all cases: functional
Plasmodium falciparum [1] = test: GSK_TCMDC: Inhibition of Plasmodium falciparum 3D7 in whole red blood cells, using parasite LDH activity as an index of growth. Test compounds present at 2uM
Plasmodium falciparum [2] = test: GSK_TCMDC: Inhibition of Plasmodium falciparum Dd2 in whole red blood cells, using parasite LDH activity as an index of growth. Test compounds present at 2uM
HepG2 = test: GSK_TCMDC: Percent inhibition of human HepG2 cell line. Test compounds present at 10uM.

Row | SMILES | Inhibition (Plasmodium falciparum [1]) | Inhibition (Plasmodium falciparum [2]) | Inhibition (HepG2)
1 | Cc1cnc2ccc(NS(=O)(=O)c3sc4ccc(Cl)cc4c3C)cc2c1N1CCNCC1.Cl | 99% | 0% | 0%
2 | CCNC(=O)N[C@@H]1CN[C@@H](C#Cc2cc3c(Nc4ccc(OCc5cccc(F)c5)c(Cl)c4)ncnc3s2)C1 | 85% | 27% | 0%
3 | CS(=O)(=O)CCNCc1cccc(-c2ccc3c(Nc4ccc(Oc5cccnc5)cc4)ccnc3c2)c1 | 100% | 99% | 27%
4 | COc1ccc2c(Nc3ccc(N4CCN(C)CC4)cc3)cc(C)nc2c1 | 100% | 9% | 23%
5 | CCCCCN1CCCN(Cc2cccc(NC(=O)c3ccc(-c4ccccc4)cc3)c2)CC1.O=C(O)C(F)(F)F | 95% | 15% | 23%
6 | CCn1ncc2c(NC3CCOCC3)c(CNC(=O)c3ccnn3C)c(C)nc21 | 98% | 98% | 0%
7 | CN1CCN(CC(=O)Nc2cccc(-c3ccc(-c4nc5cc(C(F)(F)F)ccc5[nH]4)s3)c2)CC1 | 100% | 95% | 36%
8 | CCNc1cc(C(=O)N[C@@H](Cc2ccccc2)[C@H](O)CNC2(C(C)C)CCC2)cc(N2CCCCS2(=O)=O)c1.Cl | 99% | 85% | 0%
9 | Cc1ccc(NC(=O)N2CCN(CCCCCNC(=O)/C=C/c3ccc(Cl)c(Cl)c3)CC2)cc1C | 94% | 0% | 7%
10 | COc1ccc(Nc2nccc(N3CCC(NC(=O)c4cccc(C#N)c4)C3)n2)cc1 (stereo not given) | 92% | 93% | 6%
11 | CCN(CC)/C(=N/C(=N)NCc1cccc(Cl)c1)NCCCCCCN/C(=N\C(=N)NCc1cccc(Cl)c1)N(CC)CC | 99% | 99% | 17%
12 | CC1CCCC(Nc2noc(-c3sccc3Br)n2)C1 (stereo not given) | 100% | 99% | 7%
13 | COc1ccc(-c2cccc(NC(=O)c3cccc(Cl)c3)c2)cc1CN1CCC(O)CC1.O=C(O)C(F)(F)F | 98% | 16% | 38%
14 | CCNc1cc(C(=O)N[C@@H](Cc2ccccc2)[C@H](O)CNC(C)(C)Cc2cccc(OC)c2)cc(N2CCCC2=O)c1.O=CO | 99% | 97% | 7%
15 | Cl.c1ccc(Oc2cccc(Nc3ccnc4ccccc34)c2)cc1 | 95% | 14% | 48%
16 | N#Cc1cccc(Nc2nccc(NCC(O)c3ccccc3C(F)(F)F)n2)c1 (stereo not given) | 98% | 39% | 36%
17 | COc1ccc(-c2nc3cccnc3n2CC(=O)Nc2c(C)cc(C)cc2C)c(OC)c1 | 91% | 21% | 77%
18 | COc1ccccc1-c1cccc(Nc2c(Nc3ccc(Cl)cc3)c(=O)c2=O)c1 | 81% | 47% | 20%
19 | COc1ccc(CNc2ccnc3cc(OC)ccc23)cc1 | 100% | 74% | 7%
20 | CCC1(CC)NC(N)=NC(=N)N1OCc1ccc(Cl)c(Cl)c1.Cl | 94% | 49% | 49%

Row | SMILES | Inhibition (Plasmodium falciparum [1]) | Inhibition (Plasmodium falciparum [2]) | Inhibition (HepG2)
21 | Nc1cc(-c2ccc3ccccc3c2)nc2ccccc12 | 99% | 52% | 19%
22 | C=CCc1ccc(C[C@H](NC(=O)OC(C)(C)C)C(=O)OC)cc1 | 98% | 98% | 77%
23 | COc1cccc(CCNc2nc(NCc3ccccc3)c3cc(OC)c(OC)cc3n2)c1 | 100% | 99% | 20%
24 | O=C(Nc1cccc(-c2nn3ccccc3c2-c2ccnc(Nc3ccc(C(=O)N4CCOCC4)cc3)n2)c1)c1c(F)cccc1F | 99% | 97% | 72%
25 | CN(C)CC(=O)Nc1ccc(-c2ccc3ccnc(N)c3c2)cc1.O=C(O)C(F)(F)F | 100% | 99% | 69%
26 | CCOC(=O)c1ccc(-n2c(C)cc(C=C3SC(=Nc4ccccc4)N(C4CCCC4)C3=O)c2C)cc1 | 98% | 61% | 2%
27 | CCn1cc(C=C2Oc3c(ccc(O)c3CN3CCCCC3C)C2=O)c2ccccc21 (stereo not given) | 94% | 80% | 0%
28 | O=C(NCC1CN(Cc2ccc(N3CCCC3)o2)CCCO1)c1ccc2c(c1)OCO2.O=CO (stereo not given) | 83% | 70% | 0%
29 | O=C(/C=C/c1ccc(Cl)c(Cl)c1)NCCCCCN1CCC(CCNC(=O)Cc2ccc(Cl)cc2)CC1 | 83% | 0% | 45%
30 | COc1ccc(C(=O)Nc2cc(Cl)c3c(c2)C2CCCN2CC3)cc1C(F)(F)F.Cl (stereo not given) | 99% | 33% | 35%
31 | COc1cc(Nc2nccn3c(-c4ccsc4)cnc23)cc(OC)c1OC | 93% | 78% | 26%
32 | CC(Cc1ccc(NC(=O)c2ccc(CC(C)NCc3ccc(Cl)c(Cl)c3)cc2)cc1)NCCc1cccc(Cl)c1 (stereo not given) | 92% | 33% | 26%
33 | COc1ccc(CNCc2ccsc2)cc1-c1ccc(OC)c(S(=O)(=O)NCCN2CCCC2)c1.O=C(O)C(F)(F)F | 97% | 62% | 18%
34 | COc1ccc(CNCCc2cccs2)cc1-c1cccc(S(=O)(=O)NCCN2CCCC2)c1.O=C(O)C(F)(F)F | 98% | 41% | 56%
35 | COc1ccc(OC)c2c1CC1NCC2c2c(OC)ccc(OC)c21.Cl (stereo not given) | 99% | 3% | 2%
36 | Cc1cccc2nc(-c3ccc(-c4ccc(CNCCCNS(C)(=O)=O)cc4)s3)[nH]c12.O=C(O)C(F)(F)F | 99% | 4% | 13%
37 | CCN1CCC(N(CCCCCCCCc2ccc(C(F)(F)F)cc2)C(=O)Cn2c(CCc3cccc(F)c3F)cc(=O)c3ccccc32)CC1.O=C(O)C(O)C(O)C(=O)O | 88% | 65% | 89%
38 | CC(Cc1ccc(NC(=O)c2ccc(CC(C)NCc3ccc(Cl)cc3)cc2)cc1)NCCc1cccc(Cl)c1 (stereo not given) | 100% | 75% | 95%
39 | Cc1nn(-c2ccccc2)c2nc(-c3ccccc3)cc(C(=O)N3CCOCC3)c12 | 93% | 67% | 6%
40 | O=C(N[C@H]1CCN(CCc2ccc(O[C@H]3CCNC3)cc2)C1)c1ccc(Cl)c(Cl)c1.O=C(O)C(F)(F)F | 96% | 5% | 18%

Row | SMILES | Inhibition (Plasmodium falciparum [1]) | Inhibition (Plasmodium falciparum [2]) | Inhibition (HepG2)
41 | Cc1cc(C)c2ncc(C(=O)O)c(O)c2c1 | 93% | 60% | 0%
42 | COc1cc2nc(N3CCC(NC(=O)c4cccc(N(C)C)c4)CC3)nc(N)c2cc1OC.O=C(O)/C=C\C(=O)O | 98% | 0% | 6%
43 | CC1CCC(C[C@@H](C(=O)N[C@H](C(=O)Nc2nccs2)[C@@H](C)O)[C@H](CCC(F)(F)F)N(O)C=O)CC1 (stereo not given in full) | 95% | 94% | 0%
44 | CC(C)CN(C)c1ncnc2c1nc(-c1cncc(C#N)c1)n2CCNCc1ccccc1.O=C(O)C(F)(F)F | 86% | 2% | 4%
45 | CN(C)CCNCc1cccc(-c2cccc(-c3nc4ccccc4[nH]3)c2)c1.O=C(O)C(F)(F)F | 100% | 63% | 7%
46 | Cl.ON=C1c2cc(OCCN3CCCCC3)c(Cl)cc2-c2cc(Cl)c(OCCN3CCCCC3)cc21 | 97% | 98% | 99%
47 | CN(C)c1ccc(CN2CCC(NC(=O)c3ccc(-c4cccc(Cl)c4)s3)CC2)cc1.O=C(O)C(F)(F)F | 93% | 44% | 65%
48 | N=C1NC(=O)C(=Cc2cn(-c3ccccc3)nc2-c2cccc(S(=O)(=O)N3CCCC3)c2)S1 | 85% | 68% | 0%
49 | Nc1ncnc2c1ncn2C(CO)Cc1ccc(O)cc1 (stereo not given) | 93% | 0% | 0%
50 | Cc1cc2cc(-c3ccc(CN)cc3)ccc2nc1N | 92% | 8% | 18%
51 | CC(O)C(C)(CO)NCc1ccc2c3c(cccc13)-c1ccccc1-2.Cl (stereo not given) | 95% | 85% | 81%
52 | O=C(Nc1ccc(OC2CCN(Cc3ccccc3)C2)c(Cl)c1)c1ccsc1.O=C(O)C(F)(F)F (stereo not given) | 93% | 75% | 12%
53 | c1ccc(N2CCN(c3cc(-c4cccnc4)nc(-c4ccncc4)n3)CC2)nc1 | 99% | 22% | 22%
54 | COc1ccc(NC(=O)c2ccc(OCCCCCCCOc3ccc(C(=O)Nc4ccc(OC)c(N5CCN(C)CC5)c4)cc3)cc2)cc1N1CCN(C)CC1.O=C(O)C(=O)O | 96% | 91% | 98%
55 | CN(C)CCCn1cncc1-c1ccc2ncnc(Nc3ccc4c(cnn4Cc4ccccc4)c3)c2c1 | 100% | 77% | 17%
56 | COc1ccccc1C1CCN(CCN2CCC(NC(=O)c3ccc(-c4ccc(C#N)cc4)cc3)CC2)CC1 | 99% | 42% | 31%
57 | O=C(NCCc1ccc(Cl)c(Cl)c1)[C@@H]1CCCN1C(=O)c1ccc(O)c(-c2ccc(Cl)c(Cl)c2)c1 | 99% | 99% | 0%
58 | CN1CCCC(CN2CCN(Cc3ccc(-c4ccc(-c5nc6cc(F)ccc6[nH]5)cc4)cc3)CC2)C1.O=C(O)C(F)(F)F (stereo not given) | 100% | 98% | 90%
59 | Cc1c(Cn2ncc(N3CC(C)NC(C)C3)c(Cl)c2=O)cccc1NC(=O)Nc1ccc(-c2ccccc2)cc1.O=C(O)C(F)(F)F (stereo not given) | 97% | 35% | 97%
60 | COc1ccc(Nc2ncc3c(-c4cccc(NC(=O)Cc5ccc(F)cc5)c4)c[nH]c3n2)cc1OC | 100% | 90% | 21%
